Source: PubChem BioAssay (NCATS)
Several values for one entry are separate records, joined by “and”; a condition that tells them apart may be missing. Equal entries are not always repeated. Records with an inconclusive call do not appear. Activity calls are given as the source filed them. Calls follow the shape of the dose curve; as a rule, active = well fitted curve in the direction sought with a large enough effect; inconclusive = small, poorly fitted or top-dose-only effect, or another doubt; inactive = no such curve, though single readings can be large; an effect the other way counts as inactive or inconclusive.

Key:
[1] = Cell Viability - LYMP1-003 - Assay at 40 hr (AID 964); also: nearly all actives have a fitted effect of over 60% in size; also: potency is read from the fitted curve at half-maximal effect
Summary of the method: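 Viability is taken as cellular ATP, read by CellTiter-Glo luminescence after 40 h of compound exposure at 37 C. Cells: human lymphoblastoid line LYMP1-003 at 2500/well; AC50 values derived by Hill-equation fitting of concentration-response data.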

[2] = Cell Viability - LYMP2-003 (AID 965);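 also: cells exposed to compounds for 24 h before reading; nearly all actives have a fitted effect of over 50% in size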; also: potency is read from the fitted curve at half-maximal effect
Summary of the method: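 Acute cytotoxicity is scored as a concentration-dependent drop in intracellular ATP, measured by luciferase luminescence in human lymphoblastoid cells treated for 24 hours at 37 C. AC50 values derive from Hill-equation modelling.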

[3] = Cell Viability - LYMP2-004 (AID 966); also: nearly all actives have a fitted effect of over 65% in size; also: potency is read from the fitted curve at half-maximal effect
Summary of the method: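 AC50 values come from Hill modelling of concentration-dependent loss of intracellular ATP, measured by CellTiter-Glo luminescence. Human LYMP2-004 lymphoblastoid cells (2500/well) were exposed to compound for 24 h at 37 C.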

[4] = Cell Viability - LYMP2-009 (AID 968); also: nearly all actives have a fitted effect of over 55% in size; also: potency is read from the fitted curve at half-maximal effect
[5] = Cell Viability - LYMP2-011 (AID 969); also: nearly all actives have a fitted effect of over 60% in size; also: potency is read from the fitted curve at half-maximal effect
Summary of the method: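 Cytotoxicity qHTS with ATP content as read-out: lymphoblastoid cells (2500/well) exposed to compound for 24 h at 37 C, then luciferase luminescence measured. Concentration-response data fitted with the standard Hill equation to give AC50.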

[6] = Cell Viability - LYMP2-013 (AID 970); also: nearly all actives have a fitted effect of over 55% in size; also: potency is read from the fitted curve at half-maximal effect
Summary of the method: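 qHTS cytotoxicity: ATP-dependent luminescence (CellTiter-Glo, 30 min room temperature) read after 24 h compound exposure at 37 C of 2500 LYMP2-013 lymphoblastoid cells per well. Concentration-response fitted with Hill equation to give AC50.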

[7] = Cell Viability - LYMP2-015 (AID 971); also: nearly all actives have a fitted effect of over 55% in size; also: potency is read from the fitted curve at half-maximal effect
Summary of the method: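 Cytotoxicity readout: decrease in intracellular ATP (CellTiter-Glo luminescence) in 2500 LYMP2-015 lymphoblastoid cells/well after 24 h compound exposure at 37 C. Concentration-response data fitted with the standard Hill equation to give AC50.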

[8] = Cell Viability - LYMP2-017 (AID 972); also: nearly all actives have a fitted effect of over 55% in size; also: potency is read from the fitted curve at half-maximal effect
Summary of the method: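 CellTiter-Glo luminescence (cellular ATP, 30 min RT) measured cytotoxicity after 24 hr compound treatment at 37 C. Cells were a human lymphoblastoid line, LYMP2-017, plated at 2500/well and incubated 5 hr first; concentration-response fitted with Hill equation for AC50.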

[9] = Cell Viability - LYMP2-021 (AID 974); also: nearly all actives have a fitted effect of over 55% in size; also: potency is read from the fitted curve at half-maximal effect
Summary of the method: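 AC50 values come from Hill-equation fits to CellTiter-Glo luminescence (ATP content), read after 24 hour compound exposure at 37 C of 2500 LYMP2-021 lymphoblastoid cells/well; tetraoctylammonium bromide as positive control.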

[10] = Cell Viability - LYMP2-025 (AID 976); also: series mostly up to about 92 µM
Summary of the method: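 Cytotoxicity read as loss of intracellular ATP (luciferase luminescence) after 24 h compound treatment at 37 C. Uses LYMP2-025 lymphoblastoid cells in 1536-well format; Hill-equation modelling gives AC50; tetraoctylammonium bromide as positive control.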

[11] = Cell Viability - LYMP2-002 (AID 977); also: potency is read from the fitted curve at half-maximal effect
Summary of the method: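 Human lymphoblastoid cells (2500/well) in complete medium were preincubated 5 hr at 37 C, then exposed to compounds for 24 hr at 37 C. Intracellular ATP was read by CellTiter-Glo luminescence; AC50 came from Hill-equation concentration-response fits.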

[12] = Cell Viability - LYMP2-006 (AID 978); also: nearly all actives have a fitted effect of over 60% in size; also: potency is read from the fitted curve at half-maximal effect
Summary of the method: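 Concentration-dependent loss of intracellular ATP in a human lymphoblastoid line after 24 hr treatment at 37 C was measured by CellTiter-Glo luminescence, with AC50 values obtained from standard Hill-equation modelling.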

[13] = Cell Viability - LYMP2-007 (AID 979);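 also: cells exposed to compound for 24 h before reading; nearly all actives have a fitted effect of over 60% in size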; also: potency is read from the fitted curve at half-maximal effect
Summary of the method: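 AC50 values come from Hill-equation fits of luminescent intracellular ATP (CellTiter-Glo, 30 min, room temperature) following 24 h compound exposure at 37 C. Cells: LYMP2-007 lymphoblastoid line, 2500 per well, in complete culture medium.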

[14] = Cell Viability - LYMP2-008 (AID 980); also: nearly all actives have a fitted effect of over 60% in size; also: potency is read from the fitted curve at half-maximal effect
Summary of the method: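 Cytotoxicity determined from ATP-dependent luciferase luminescence (CellTiter-Glo) following 24 h compound exposure of human lymphoblastoid LYMP2-008 cells at 37 C. Concentration-response data fitted to the Hill equation to give AC50.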

[15] = Cell Viability - LYMP2-010 (AID 981); also: nearly all actives have a fitted effect of over 55% in size; also: potency is read from the fitted curve at half-maximal effect
Summary of the method: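 CellTiter-Glo ATP luminescence measured cytotoxicity after 24 h compound exposure at 37 C. LYMP2-010 cells were seeded at 2500/well, with tetraoctylammonium bromide as control; concentration-response curves gave AC50 values by the Hill equation.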

[16] = Cell Viability - LYMP2-012 (AID 982); also: potency is read from the fitted curve at half-maximal effect
[17] = Cell Viability - LYMP2-014 (AID 983); also: nearly all actives have a fitted effect of over 50% in size; also: potency is read from the fitted curve at half-maximal effect
Summary of the method: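 Intracellular ATP loss, read by luciferase luminescence, measures acute cytotoxicity after 24 h compound exposure of lymphoblastoid LYMP2-014 cells (2500/well, 37 C). Concentration-response data fitted to the Hill equation for AC50.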

[18] = Cell Viability - LYMP2-016 (AID 984); also: nearly all actives have a fitted effect of over 55% in size; also: potency is read from the fitted curve at half-maximal effect
Summary of the method: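 Acute toxicity in a Coriell human lymphoblastoid line is scored as loss of intracellular ATP over 24 h of treatment in complete medium. CellTiter-Glo signal is fitted across concentrations with the Hill equation to give AC50.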

[19] = Cell Viability - LYMP2-018 (AID 985); also: nearly all actives have a fitted effect of over 50% in size; also: potency is read from the fitted curve at half-maximal effect
Summary of the method: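 Viability read as CellTiter-Glo luminescence (cellular ATP) after 24 hr compound exposure at 37 C of 2500 LYMP2-018 lymphoblastoid cells/well, pre-plated 5 hr. Hill-equation modelling gave AC50.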

[20] = Cell Viability - LYMP2-005 (AID 967); also: series mostly up to about 92 µM
Summary of the method: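 qHTS viability screen in LYMP2-005 cells: 24 h at 37 C with compound, ATP luminescence via CellTiter-Glo, AC50 from Hill curves.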

Measured: Potency

OCCOc1ccccc1
not listed: [20]
inactive: all other assays above

Oc1cccc2cccnc12
active: [1] 31.6 µM and 39.8 µM | [2] 12.6 µM | [3] 15.8 µM and 12.6 µM | [4] 10 µM | [6] 15.8 µM | [7] 12.6 µM | [8] 12.6 µM and 10 µM | [11] 25.1 µM and 15.8 µM | [12] 25.1 µM and 15.8 µM | [13] 15.8 µM | [14] 15.8 µM and 12.6 µM | [15] 12.6 µM and 10 µM | [16] 15.8 µM and 10 µM | [17] 15.8 µM and 12.6 µM | [18] 15.8 µM | [19] 12.6 µM and 10 µM

CN(C)CCC=C1c2ccccc2CCc2ccccc21
active: [7] 31.6 µM

CC(COc1ccccc1)N(CCCl)Cc1ccccc1 (stereo unspecified)
active: [4] 39.8 µM | [5] 50.1 µM | [6] 39.8 µM | [7] 39.8 µM | [8] 39.8 µM | [9] 50.1 µM | [11] 50.1 µM | [12] 50.1 µM | [13] 39.8 µM | [14] 39.8 µM

Oc1ccccc1-c1ccccc1
inactive: all assays above

c1ccc2c(c1)Nc1ccccc1S2
inactive: all assays above

CCOP(=S)(OCC)Oc1cc(C)nc(C(C)C)n1
inactive: all assays above
